Experimental data as given in PubChem BioAssay (NCI).
Compounds without any hit were thinned out: in the full panel of roughly 79,000, 15% have a hit. Unmarked numbers belong to inactive results. Calls of active or inactive are those of the source. Rule as the data show it: active = growth inhibition above about 70%; inactive = the rest.

Experiments:
[1] = NCI Yeast Anticancer Drug Screen. Data for the rad50 strain (AID 155);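 also: 0% = growth of vehicle-only cultures of the same strain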; conditions: S. cerevisiae rad50 strain growth inhibition, stronger effect = higher value
How it was run: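 Vehicle-treated cultures provide the reference for the growth inhibition reported for compound-exposed, repair-deficient yeast.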

[2] = NCI Yeast Anticancer Drug Screen. Data for the mec2-1 strain (AID 157); conditions: S. cerevisiae mec2-1 strain, stronger effect = higher value
How it was run: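 Cells of the genetically defined mec2-1 yeast strain are incubated with test compound. Inhibition of growth is calculated against vehicle-treated controls.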

[3] = NCI Yeast Anticancer Drug Screen. Data for the sgs1 mgt1 strain (AID 161);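 also: 0% = growth of cultures given vehicle only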; conditions: S. cerevisiae sgs1 mgt1 strain, stronger effect = higher value
How it was run: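 Mutant yeast exposed to compound; growth scored against vehicle-only wells.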

[4] = NCI Yeast Anticancer Drug Screen. Data for the cln2 rad14 strain (AID 165);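 also: 0% = growth equal to vehicle treated cultures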; conditions: S. cerevisiae cln2 rad14 strain, stronger effect = higher value
How it was run: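 The screen exposed genetically defined yeast (cln2 rad14) to test compounds and scored growth inhibition relative to vehicle-treated controls.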

[5] = NCI Yeast Anticancer Drug Screen. Data for the bub3 strain (AID 167); conditions: S. cerevisiae bub3 mutant strain, stronger effect = higher value
How it was run: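 Mutant yeast screening strain plus compound; vehicle-treated cultures serve as the 0% inhibition reference.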

[6] = NCI Yeast Anticancer Drug Screen. Data for the mlh1 rad18 strain (AID 175); conditions: S. cerevisiae mlh1 rad18 strain growth inhibition, stronger effect = higher value
How it was run: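 Compound-treated yeast growth, normalised to vehicle controls. Strain bears defined DNA repair mutations.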

[7] = at 5.0 µM (retest, dose inferred, filed as 0.5)
[8] = at 50.0 µM (retest, dose inferred, filed as 5.0)

Row | Compound | growth inhibition [1, 7] | growth inhibition [1, 8] | growth inhibition ([1]; at 50.0 µM) | growth inhibition [2, 7] | growth inhibition [2, 8] | growth inhibition ([2]; at 50.0 µM) | growth inhibition [3, 7] | growth inhibition [3, 8] | growth inhibition ([3]; at 50.0 µM) | growth inhibition [4, 7] | growth inhibition [4, 8] | growth inhibition ([4]; at 50.0 µM) | growth inhibition [5, 7] | growth inhibition [5, 8] | growth inhibition ([5]; at 50.0 µM) | growth inhibition [6, 7] | growth inhibition [6, 8] | growth inhibition ([6]; at 50.0 µM)
1 | CCCCCCCCCCCC(O)=C1C(=O)CC(O)CC1=O (configuration not stated) | 33% | 88% (active) | 88.3% (active) | 25% | 97% (active) | 91.6% (active) | 48% | 98% (active) | 91% (active) | 40% | 91% (active) | 90.3% (active) | 42% | 97% (active) | 89.7% (active) | 46% | 96% (active) | 82.8% (active)
2 | Cc1ccc(C(=O)C(F)(F)F)cc1 | -162% | -138% | 4.5% | -46% | -51% | -15.9% | -63% | -68% | -10.5% | -60% | -78% | 32.1% | -74% | -89% | -24.1% | -145% | -117% | 3.3%
3 | CO[C@H]1C[C@@H]2CC[C@@H](C)[C@@](O)(O2)C(=O)C(=O)N2CCCC[C@H]2C(=O)O[C@H]([C@H](C)C[C@@H]2CC[C@@H](OC(=O)C(C)(CO)CO)[C@H](OC)C2)CC(=O)[C@H](C)/C=C(\C)[C@@H](O)[C@@H](OC)C(=O)[C@H](C)C[C@H](C)/C=C/C=C/C=C/1C | 98% (active) | 97% (active) | 82.5% (active) | 99% (active) | 98% (active) | 86.8% (active) | 98% (active) | 98% (active) | 87.3% (active) | 93% (active) | 88% (active) | 88% (active) | 97% (active) | 96% (active) | 89.5% (active) | 98% (active) | 97% (active) | 89.5% (active)
4 | COc1ccc(/C=C/C(=N/NC(=O)c2ccccc2)C(C)CN(C)C)cc1 (configuration not stated) | -3% | 4% | 6.15% | 1% | 4% | 16.3% | 3% | 2% | 6.9% | 1% | -2% | 49.2% | -5% | -7% | -8.2% | -1% | -64% | 7.45%
5 | COc1ccc(/C=C/c2ccnnc2)c(OC)c1OC | -7% | 6% | 53.2% | -3% | 8% | 79.5% (active) | -6% | 5% | 28.6% | -4% | 39% | 52.8% | -5% | 15% | 39.3% | -6% | 2% | 93.7% (active)
6 | CN(C)CCNc1ccc2nnn3c4ccc(O)cc4c(=O)c1c23 | 32% | 51% | 12.1% | -3% | -4% | -3.1% | 12% | 23% | -6.05% | 19% | 32% | 25.4% | 18% | 32% | -0.1% | 27% | 15% | 33.8%
7 | COc1cc2c(cc1OC)-c1nc(N)sc1CC2 | 2% | -4% | 86.8% (active) | -2% | -1% | 85.5% (active) | 2% | -23% | 81.8% (active) | -4% | 4% | 85.7% (active) | -2% | -4% | 85.8% (active) | -1% | 7% | 88.3% (active)
8 | Cc1cc([N+](=O)[O-])ccc1NC(=O)N(C)CCOC(=O)Nc1ccccc1 | 48% | 90% (active) | 84% (active) | 43% | 95% (active) | 89.2% (active) | 42% | 96% (active) | 89.5% (active) | 32% | 97% (active) | 86.4% (active) | 44% | 97% (active) | 89.3% (active) | 64% | 96% (active) | 87.8% (active)
9 | Cc1coc(C)c1C(=S)Nc1ccc(Cl)c(C(=O)OC(C)C)c1 | 6% | 81% (active) | 84% (active) | -8% | 77% (active) | 82.5% (active) | -3% | 81% (active) | 85.2% (active) | 20% | 88% (active) | 81.8% (active) | -15% | 87% (active) | 82.9% (active) | -9% | 86% (active) | 81.6% (active)
10 | COc1ccc(C(c2ccc(N(C)C)cc2)c2ccc(N(C)C)cc2)cc1 | 97% (active) | 85% (active) | 93.5% (active) | 98% (active) | 88% (active) | 93% (active) | 99% (active) | 89% (active) | 94% (active) | 98% (active) | 85% (active) | 41.6% | 99% (active) | 90% (active) | 94.5% (active) | 99% (active) | 87% (active) | 73.2% (active)
11 | COc1cccc(/C=N/N(C)C)c1O | 0% | 29% | 56% | -6% | -17% | 9.05% | -2% | 21% | -1.75% | 0% | -8% | 11.4% | 12% | 29% | 1.4% | 7% | 28% | 19.6%
12 | CCCCCCN(S(=O)(=O)c1ccc([N+](=O)[O-])cc1)S(=O)(=O)c1ccc([N+](=O)[O-])cc1 | 23% | 48% | 66.8% | -105% | 51% | 73.7% (active) | 8% | 48% | 71.3% (active) | 8% | 55% | 68.7% | 32% | 50% | 56.9% | 18% | 48% | 73.8% (active)
13 | C1=C(c2ccccc2)CCc2c1ccc1ccccc21 | 5% | -8% | -3.45% | -6% | 3% | -10.8% | 1% | 16% | 0% | -9% | -10% | 4.35% | 7% | 10% | 16% | -1% | 21% | 5.7%
14 | OC1(c2ccccc2)c2ccccc2C(O)(c2ccccc2)c2cc3c(cc21)CCCC3 (configuration not stated) | 81% (active) | 96% (active) | 96.8% (active) | 28% | 98% (active) | 97.5% (active) | 17% | 98% (active) | 97.7% (active) | -3% | 97% (active) | 97.7% (active) | 17% | 98% (active) | 96% (active) | 51% | 96% (active) | 96.8% (active)
15 | Cc1ccc(S(=O)(=O)CC(=O)CC(=O)C(=O)Nc2cc(C)ccc2C)cc1 | -1% | 4% | 34.2% | -2% | -8% | 9.95% | -2% | 0% | 17.9% | -3% | -1% | 1.85% | -2% | -2% | -0.55% | -2% | -2% | 12.6%
16 | CCC[CH2][Ge]([CH2]CCC)([CH2]CCC)[O]C(=O)C(OC(C)=O)c1ccccc1 (configuration not stated) | 95% (active) | 95% (active) | 78% (active) | 85% (active) | 85% (active) | 75.2% (active) | 98% (active) | 98% (active) | 86% (active) | 55% | 55% | 71% (active) | 62% | 62% | 85% (active) | 87% (active) | 87% (active) | 79.5% (active)
17 | COc1cc(C2c3cc4c(cc3OC3(O)C=C(C)OC(=O)C23)OCO4)cc(OC)c1OC (configuration not stated) | 5% | -5% | 12.1% | 4% | -4% | 30% | 0% | -22% | 13.4% | 0% | 5% | 9.5% | -1% | -3% | 92.3% (active) | 1% | -10% | 29.9%
18 | C[n+]1c(/C=C/c2ccccc2Cl)sc2ccccc21 | 83% (active) | 96% (active) | 97.2% (active) | 99% (active) | 99% (active) | 94.2% (active) | 52% | 88% (active) | 98.2% (active) | 59% | 92% (active) | 98.5% (active) | 98% (active) | 98% (active) | 89.5% (active) | 98% (active) | 98% (active) | 98.7% (active)
19 | CCCCCCCCCCCCCC(N)c1ccc(C)cc1 (configuration not stated) | 60% | 97% (active) | 99% (active) | 0% | 98% (active) | 99.2% (active) | 99% (active) | 98% (active) | 99.5% (active) | 3% | 97% (active) | 97.7% (active) | 13% | 97% (active) | 98.5% (active) | 33% | 97% (active) | 98.3% (active)
